# Results published in PubChem BioAssay AID1259400 (National Center for Advancing Translational Sciences (NCATS), 2018).
# Screen size: about 350,000 compounds; about 2,100 (0.6%) were called active. Another 1% or so got no clear call; they are omitted. The sample holds actives, similar compounds and a random draw of the others, so the mix is not that of the screen. A number with no mark means an inactive call.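 How the source made its calls: active means activity change of -60% or lower, but not beyond a set lower limit; inconclusive means change between -60% and -40%, or beyond the set limit; inactive means change above -40%.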
# Biological target: Relaxin receptor 1 (Homo sapiens) (UniProt Q9HBX9)
# Sequence (Q9HBX9 whole entry, looked up): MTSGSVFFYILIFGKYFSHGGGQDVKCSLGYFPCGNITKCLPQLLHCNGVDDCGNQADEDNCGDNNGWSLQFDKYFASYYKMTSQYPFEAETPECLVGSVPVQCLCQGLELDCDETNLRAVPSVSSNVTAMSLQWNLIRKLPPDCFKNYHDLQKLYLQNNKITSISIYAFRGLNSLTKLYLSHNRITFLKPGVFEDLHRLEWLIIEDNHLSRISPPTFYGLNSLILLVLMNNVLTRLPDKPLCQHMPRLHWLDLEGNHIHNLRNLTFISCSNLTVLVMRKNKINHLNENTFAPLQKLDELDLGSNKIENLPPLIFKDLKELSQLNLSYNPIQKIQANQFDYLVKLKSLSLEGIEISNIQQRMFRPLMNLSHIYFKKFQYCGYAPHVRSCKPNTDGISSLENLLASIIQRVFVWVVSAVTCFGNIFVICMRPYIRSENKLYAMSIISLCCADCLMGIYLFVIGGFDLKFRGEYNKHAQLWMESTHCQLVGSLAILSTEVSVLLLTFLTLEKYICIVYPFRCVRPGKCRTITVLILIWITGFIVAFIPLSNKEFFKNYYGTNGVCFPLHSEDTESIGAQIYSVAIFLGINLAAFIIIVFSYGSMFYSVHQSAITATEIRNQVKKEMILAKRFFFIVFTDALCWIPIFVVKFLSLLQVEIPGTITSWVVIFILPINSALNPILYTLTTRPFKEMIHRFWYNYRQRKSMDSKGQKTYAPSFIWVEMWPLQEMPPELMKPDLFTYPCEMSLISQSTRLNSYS
# Assay: qHTS Assay for Antagonists of the Relaxin Receptor RXFP1
# Settings: HEK293-RXFP1, relaxin-stimulated cAMP HTRF, 30 min; at 57.5 µM; hits give low values
# Description: The relaxin hormone is involved in the variety of biological functions in normal tissues and diseases. The role of relaxin is well-established in female reproduction and parturition, mammary gland and endometrial development, maintenance of myometrial quiescence during pregnancy. Relaxin signaling through its G protein-coupled receptor (GPCR) RXFP1 results in ECM remodeling through regulation of collagen deposition, cell invasiveness, proliferation and overall tissue homeostasis. […] Recombinant human relaxin (rhRlx) is currently being tested in clinical trials as a protective agent in congestive heart failure, in treating severe preeclampsia, and as an anti-fibrotic agent in various organs. […] Upon relaxin binding RXFP1 activation leads to the activation of adenylate cyclase (AC) via G?s. cAMP will activate PKA, which phosphorylates many signaling proteins. Thus, detection of cAMP increase is an easy and reliable indication of relaxin receptor activation. To screen for antagonists of the relaxin receptor, a HEK293T cell line stably transfected with RXFP1 was used. RXFP1 activation by relaxin in presence of various concentrations of tested compounds was assayed by changes in cAMP levels as detected with a time-resolved fluorescence energy transfer (TR-FRET) cAMP detection kit.
# For the primary screening, we used HTRF(R) (Homogenous Time-Resolved Fluorescence) cAMP HiRange assay (Cisbio Bioassays, 62AM6PEJ). Presence of cAMP in the cell lysate disrupts binding between the Cryptate-labeled anti-cAMP and d2-labeled cAMP pair, leading to a decrease in TR-FRET signal. The libraries were screened at two doses (57microM and 11microM), followed by a confirmation of the hits at 7-point serial dilution in the range of final concentrations [57microM - 78nM]. Data were normalized to the controls for basal activity (buffer only) and 100% activity (5 nM porcine relaxin). The EC50 values were determined from concentration-response data modeled with the standard Hill equation. NCGC Assay Protocol Summary: HiHEK (Hawaiian HEK293 LGR7 stably transfected with human RXFP1) were grown in the following media: DMEM+10%FBS+Pen/Strep + Geneticin (1mg/ml). For the assay, the cells were seeded in DMEM+Pen/Strep (with no serum & selective antibiotics) at 2,100 cells/ 3microl/well with MultiDrop Combi dispenser (Thermo Scientific, Logan, UT) onto white tissue culture treated solid bottom1536-well plates (Greiner #789173-F) and allowed to attach/recover overnight at 37 degrees C, 5% CO2. Next, 23nl/well of compound solutions in DMSO were transferred into wells with a pintool (Kalypsis, San Diego, CA). […] EC80 (relaxin at 50pM final concentration) was dispensed to the rest of the plate except columns 1&2 which were used as a negative control (EC0, buffer only), 1microl/well also. The cells were stimulated by relaxin in the presence of compounds for 30 minutes at 37 degrees C, 5% CO2. The detection reagents were prepared individually by dilution in Lysis buffer (supplied with the assay kit) just prior to dispensing. 1microl/well of cAMP-d2 and 1microl/well anti-cAMP-Eu3+-Cryptate antibodies were added simultaneously with BioRAPTR FRDtrade mark Workstation (Beckman Coulter). The plates were incubated at ambient temperature for 30 minutes and, then, FRET signal was read on Envision plate reader (PerkinElmer, Waltham, MA), at wavelengths 340nm (excitation), 615nm & 665nm (emission of donor and acceptor channels respectively).
# On the % scale 0 is the no-effect control and ±100 the full control effect.
row,Structure (SMILES),"activity change, negative = inhibition"
1,Cc1ccc(-n2nc(C)c(/C=N/NC(=O)c3cccs3)c2Cl)cc1,-17.6%
2,O=C1C=C(c2ccc(Cl)cc2)C(=O)N1Nc1ccccc1,-62.4% (active)
3,CCOc1cccc2c1N[C@@H](c1ccc(C(=O)O)cc1)[C@H]1CC=C[C@@H]21,-4.8%
4,O=C(CSc1nccn1C1CCCC1)Nc1cc(C(F)(F)F)ccc1Cl,-72.3% (active)
5,CCOC(=O)c1c(NC(=O)CSc2nccc(=O)[nH]2)sc(C)c1C,-91.3% (active)
6,Cc1ccc(C)c(Cn2c(C(=O)O)c(CNCc3cccs3)c3ccccc32)c1,-81.9% (active)
7,O=C(CCC(=O)N1CC2CCCN2c2ccccc21)NCc1ccccc1Cl (stereo not drawn),-15%
8,Cn1cnnc1SCC(=O)Nc1ccc(N2CCOCC2)cc1,-11.8%
9,COc1ccccc1C(=O)Nc1c(C(=O)N(C)Cc2ccccc2)sc2nc(C)c(Cl)c(C)c12,-8.81%
10,O=C(CN1C(=O)S/C(=C\c2ccccc2F)C1=O)NCCCn1ccnc1,4.7%
11,CCOC(=O)c1ccc(NC(=O)c2nc(SCc3ccc(F)cc3)ncc2Cl)cc1,3.57%
12,COc1ccc(Cn2ccnc2SCC(=O)Nc2ccc3c(c2)OCO3)cc1,-2.29%
13,CCOC(=O)c1c(NC(C)=O)c2c3c(sc2n1Cc1c(C)cc(C)cc1C)CCCC3,-73.1% (active)
14,CCN(CC)CCCNC(=O)c1ccc2c(=O)n(Cc3ccc4c(c3)OCO4)c(=S)[nH]c2c1,-14.7%
15,COc1ccc(NC(=O)CSc2nccn2C2CCCC2)cc1OC,6.9%
16,Cc1cc(C)cc(NC(=O)Cn2nc(N3CCN(c4ccccc4)CC3)ccc2=O)c1,-7.03%
17,Cc1ccc(-c2nc3cccc(C)n3c2Nc2ccc3c(c2)OCCO3)cc1,3.27%
18,CCOC(=O)c1c(C)oc2nc(C)nc(N3CCN(c4ccc(OC)cc4)CC3)c12,-3.52%
19,CCOc1ccccc1NC(=O)c1ccc2c(c1)CCN2S(=O)(=O)c1ccc(C)cc1,1.03%
20,COc1ccc(C(=O)NCC(c2ccc(N(C)C)cc2)N2CCc3ccccc32)c(OC)c1 (stereo not drawn),-11.3%
21,Cc1sc(C2C(C#N)=C(N)N(c3cccc(Cl)c3)C3=C2C(=O)CCC3)cc1CN1CCOCC1 (stereo not drawn),-18.6%
22,O=C(NCCN1CCOCC1)/C(=C/c1ccc(F)cc1)NC(=O)c1ccccc1,12.6%

row,Structure (SMILES),"activity change, negative = inhibition"
1,COc1ccc(-c2csc(Nc3cccc(C)n3)n2)cc1OC,-15.8%
2,S=c1[nH]nc(-c2cc(-c3ccccc3)n[nH]2)n1/N=C/c1c2ccccc2cc2ccccc12,-78.7% (active)
3,CC(C)Cn1c(=O)c2ccccc2n2c(CCC(=O)N3CCN(c4cccc(Cl)c4)CC3)nnc12,-87.5% (active)
4,CN(C)c1cccc(C(=O)Nc2nc3ccc(S(=O)(=O)NC(C)(C)C)cc3s2)c1,1.26%
5,Cc1cc(-c2n[nH]c(=S)n2/N=C/C(Br)=C/c2ccccc2)n[nH]1,-5.02%
6,C[N+](C)(CCOc1ccccc1)Cc1cccs1 (tested in a mixture with another compound),10.6%
7,COc1ccccc1N1CCN(S(=O)(=O)CCNC(=O)COc2ccc(F)cc2)CC1,8.32%
8,COc1ccc2c(c1)Cc1sc(NC(=O)c3ccccc3Br)nc1-2,-16.9%
9,CCc1ccc(S(=O)(=O)c2nnn3c2nc(N2CCN(CC)CC2)c2sccc23)cc1,-12.6%
10,CN(C(=O)CSc1nnc(NC(=O)Nc2ccccc2)s1)c1ccccc1,-2.91%
11,CCc1ccc(NC(=O)C2CCCN2S(=O)(=O)c2ccc3nc(-c4ccccc4)[nH]c3c2)cc1 (stereo not drawn),-3.72%
12,O=C1CSc2ccc(C(=O)NCc3ccccn3)cc2N1,5.23%
13,Cc1cccc2sc(N(CCCN(C)C)C(=O)CCS(=O)(=O)c3ccccc3)nc12,10.5%
14,CC1(C)OC[C@@H](COC(=O)CCc2ccc(OC[C@@H](O)CNCCNC(=O)N3CCOCC3)cc2)O1,-4.26%
15,O=C(CSc1nc(=O)[nH]c2c1CCCC2)Nc1cc(C(F)(F)F)ccc1Cl,6.44%
16,CCOCC(=O)NCc1ccc2c(c1)cc(C)n2C,-74.1% (active)
17,CCN1CCC2(CC1)N=C(c1ccc(F)cc1)C(=S)N2C(=O)c1ccc(C)cc1,8.98%
18,CCC(Sc1nc2n[nH]c(C)c2c(=N)n1-c1ccccc1Cl)C(=O)N(CC)CC (stereo not drawn),-33.6%
19,COc1ccc(OC)c(C(=O)NC2CCCc3c2cnn3-c2cc(C)cc(C)c2)c1 (stereo not drawn),2.28%
20,COc1ccc(N2CCN(C(=O)CCSCc3ccccc3F)CC2)cc1,-7.15%
21,O=C(CSc1nccn1-c1ccc(F)cc1)Nc1cccc2ccccc12,1.1%
